Test results from PubChem BioAssay.

What was measured:
[1] = molecular target: Tumor necrosis factor receptor superfamily member 10B (Homo sapiens) (UniProt O14763); assay: caspase-8 TRAIL sensitization, hit retest, confirmation, cell-based, NB7+caspase-8, with/without TRAIL, luminescence panel (AID 651596); conditions: NB7 neuroblastoma + caspase-8, TRAIL sensitization, luminescence viability, with TRAIL, mean of runs, at 10 µM, stronger effect = higher value
[2] = as above; conditions: NB7 neuroblastoma + caspase-8, without TRAIL, luminescence viability, without TRAIL, mean of runs, at 10 µM

Sequence of Tumor necrosis factor receptor superfamily member 10B (Homo sapiens) (O14763 whole entry, looked up): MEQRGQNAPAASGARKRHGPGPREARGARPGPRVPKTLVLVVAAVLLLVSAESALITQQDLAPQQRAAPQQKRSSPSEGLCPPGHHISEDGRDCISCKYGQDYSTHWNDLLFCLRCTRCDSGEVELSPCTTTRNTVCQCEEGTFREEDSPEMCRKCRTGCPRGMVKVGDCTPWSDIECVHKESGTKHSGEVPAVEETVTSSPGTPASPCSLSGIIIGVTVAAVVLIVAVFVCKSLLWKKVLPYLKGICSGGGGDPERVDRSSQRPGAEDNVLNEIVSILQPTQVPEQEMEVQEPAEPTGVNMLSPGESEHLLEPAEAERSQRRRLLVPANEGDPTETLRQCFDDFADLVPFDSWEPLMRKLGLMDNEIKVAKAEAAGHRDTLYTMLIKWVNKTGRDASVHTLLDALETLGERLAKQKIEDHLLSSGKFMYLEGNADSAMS

| SMILES | activity [1] | activity [2] |
| --- | --- | --- |
| CN(C)CCNC(=O)c1cc2c(s1)-c1ccc(Cl)cc1SC2 | 99% | 99.5% |
| Cc1cc(N2CCOCC2)n2ncc(-c3ccccc3)c2n1 | 66.8% | 52.8% |
| C=C1C(=O)OC2C=C(CO)C3OC3C3OC3(C)CC(OC(=O)/C(=C/C)COC(C)=O)C12 (centres undefined) | 70.1% | 81% |
| COc1ccc(C(=O)Nc2cc(C)on2)cc1 | 49.3% | 38.6% |
| Clc1ccc(CN2CCc3c([nH]c4ccccc34)C2)cc1Cl | -9.62% | -14.6% |
| Cc1cc(=O)n2[nH]c(-c3ccc(F)cc3)nc2n1 | 44.8% | 42.6% |
| CCc1ccc(-c2cn3nc(C)c(C)nc3n2)cc1 | 75.3% | 63.9% |
| C#CCSc1nnc(CSc2nc3ccccc3s2)n1-c1ccccc1 | 95.3% | 94.8% |
| CCCCN=C1NN=C(c2ccc3c(c2)OCCO3)CS1 | 47.9% | 31.8% |
| CC(=O)CSc1nc2cc3c(cc2cc1C#N)OCCO3 | 49.6% | 35.5% |
| Cc1ccccc1C(=O)O/N=C(\N)c1ccncc1 | 61.6% | 76.3% |
| Cc1ccc(Nc2nc(N)nc(CCl)n2)cc1 | 98.9% | 97.5% |
| CN(c1ccccc1)S(=O)(=O)c1ccc(NC(=O)c2nc(S(C)(=O)=O)ncc2Cl)cc1 | 80.7% | 99.3% |
| Cc1ccc(C(=O)Oc2ccc(C(=O)COC(=O)c3cnccn3)cc2)cc1 | 19.9% | 31.6% |
| Cc1nc(-c2ccc(NC(=O)c3ccccc3)cc2)cs1 | 80.8% | 76.2% |
| O=C(/C=C/C(Cl)(Cl)Cl)Nc1ccc(Cl)cc1 | 98.8% | 98.9% |
| CC1=C(C(=O)N(C)C)CC(CC(=O)NCCN2CCOCC2)C(=O)N1CCCN1CCCC1=O (centres undefined) | -0.625% | -4.97% |
